Source: PMC7862700, “An all-to-all approach to the identification of sequence-specific readers for epigenetic DNA modifications on cytosine”

Experiments:
Assay in all cases: DAPPL (digital affinity profiling via proximity ligation, sequencing); 10 mM Tris-HCl pH 7.5, 50 mM NaCl, 1 mM DTT, 4% glycerol, room temperature, 30 min; GST-TFs on glutathione beads, 16-mer random dsDNA library, 0.1% formaldehyde crosslink after washing; high values mean tight binding
Details in all cases: protein: recombinant; tags: N-terminal GST; dsDNA, one strand shown
[1] = target: T1, FLI1 (Homo sapiens, UniProt Q01543 1-452)
T1 sequence: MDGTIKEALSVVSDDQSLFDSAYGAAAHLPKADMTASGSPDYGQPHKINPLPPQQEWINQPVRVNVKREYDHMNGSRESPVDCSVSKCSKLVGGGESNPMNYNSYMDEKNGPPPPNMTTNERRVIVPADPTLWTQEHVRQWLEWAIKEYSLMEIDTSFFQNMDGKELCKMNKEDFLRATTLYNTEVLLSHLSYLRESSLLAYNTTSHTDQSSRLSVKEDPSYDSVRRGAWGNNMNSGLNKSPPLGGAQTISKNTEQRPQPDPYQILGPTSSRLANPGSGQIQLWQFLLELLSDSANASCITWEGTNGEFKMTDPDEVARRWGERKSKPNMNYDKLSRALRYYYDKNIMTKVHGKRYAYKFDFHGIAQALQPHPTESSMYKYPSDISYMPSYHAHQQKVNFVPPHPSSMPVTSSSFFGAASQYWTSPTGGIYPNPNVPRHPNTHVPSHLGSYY
Summary of the method: (§1)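 Human transcription factors were made in yeast as GST fusions, captured on glutathione beads and barcoded with DNA. With a tag-only sample included, the pool was incubated with 200 nmole of a random double-stranded 16-mer DNA library in Tris/NaCl/DTT/glycerol buffer at room temperature for 30 min, then crosslinked with 0.1% formaldehyde after washing, ligated by proximity, amplified and sequenced. For binding signal, each hexamer's read frequency for a factor is divided by its frequency for the tag-only sample.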

[2] = target: ELF4 (Homo sapiens, UniProt Q99607 1-663)
Chain of ELF4 (Q99607 whole entry): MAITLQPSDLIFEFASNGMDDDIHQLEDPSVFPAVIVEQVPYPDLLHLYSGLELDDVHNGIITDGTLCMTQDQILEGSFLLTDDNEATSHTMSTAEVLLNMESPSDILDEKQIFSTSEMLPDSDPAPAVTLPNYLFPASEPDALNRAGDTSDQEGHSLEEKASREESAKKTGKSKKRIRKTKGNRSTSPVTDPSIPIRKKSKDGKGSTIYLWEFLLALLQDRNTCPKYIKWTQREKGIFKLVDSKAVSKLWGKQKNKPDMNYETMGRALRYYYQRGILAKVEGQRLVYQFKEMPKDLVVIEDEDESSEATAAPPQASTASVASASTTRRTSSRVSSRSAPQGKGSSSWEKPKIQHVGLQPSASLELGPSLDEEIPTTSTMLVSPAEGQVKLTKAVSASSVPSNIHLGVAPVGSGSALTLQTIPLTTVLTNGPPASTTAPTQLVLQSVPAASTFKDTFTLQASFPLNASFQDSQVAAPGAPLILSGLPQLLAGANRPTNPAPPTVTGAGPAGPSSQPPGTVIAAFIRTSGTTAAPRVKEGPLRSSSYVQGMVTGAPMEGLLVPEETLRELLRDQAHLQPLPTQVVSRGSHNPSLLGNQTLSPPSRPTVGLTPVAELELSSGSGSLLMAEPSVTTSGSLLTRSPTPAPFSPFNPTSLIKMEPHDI
Summary of the method: as §1

[3] = target: T2, ELK4 (Homo sapiens, UniProt P28324-2 1-405)
T2 sequence: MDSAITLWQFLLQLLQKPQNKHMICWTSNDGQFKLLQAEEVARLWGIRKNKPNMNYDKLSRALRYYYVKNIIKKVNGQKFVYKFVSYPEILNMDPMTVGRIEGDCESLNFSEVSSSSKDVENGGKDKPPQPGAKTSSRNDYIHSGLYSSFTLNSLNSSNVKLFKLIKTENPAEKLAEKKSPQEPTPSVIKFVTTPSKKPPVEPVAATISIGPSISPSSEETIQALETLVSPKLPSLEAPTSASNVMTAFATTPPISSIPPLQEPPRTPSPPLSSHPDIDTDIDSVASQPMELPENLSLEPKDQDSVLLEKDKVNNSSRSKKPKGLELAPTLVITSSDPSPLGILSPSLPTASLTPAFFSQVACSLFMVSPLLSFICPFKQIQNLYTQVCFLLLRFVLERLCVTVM
Summary of the method: as §1

[4] = target: T3, GABPA (Homo sapiens, UniProt Q06546 1-454)
T3 sequence: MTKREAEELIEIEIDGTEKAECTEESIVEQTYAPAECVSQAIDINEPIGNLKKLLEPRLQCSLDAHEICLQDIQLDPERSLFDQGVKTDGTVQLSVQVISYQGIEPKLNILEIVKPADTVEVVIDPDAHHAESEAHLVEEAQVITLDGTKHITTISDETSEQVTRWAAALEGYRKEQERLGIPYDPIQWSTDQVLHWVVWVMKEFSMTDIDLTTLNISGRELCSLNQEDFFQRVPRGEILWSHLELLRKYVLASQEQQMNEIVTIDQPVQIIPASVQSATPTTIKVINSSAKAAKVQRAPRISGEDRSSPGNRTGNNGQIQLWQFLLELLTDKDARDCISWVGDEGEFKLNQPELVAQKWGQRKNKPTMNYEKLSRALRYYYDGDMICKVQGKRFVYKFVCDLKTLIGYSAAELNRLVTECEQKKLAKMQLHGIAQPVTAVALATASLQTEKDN
Summary of the method: as §1

[5] = target: T4, ERF (Homo sapiens, UniProt P50548 1-548)
T4 sequence: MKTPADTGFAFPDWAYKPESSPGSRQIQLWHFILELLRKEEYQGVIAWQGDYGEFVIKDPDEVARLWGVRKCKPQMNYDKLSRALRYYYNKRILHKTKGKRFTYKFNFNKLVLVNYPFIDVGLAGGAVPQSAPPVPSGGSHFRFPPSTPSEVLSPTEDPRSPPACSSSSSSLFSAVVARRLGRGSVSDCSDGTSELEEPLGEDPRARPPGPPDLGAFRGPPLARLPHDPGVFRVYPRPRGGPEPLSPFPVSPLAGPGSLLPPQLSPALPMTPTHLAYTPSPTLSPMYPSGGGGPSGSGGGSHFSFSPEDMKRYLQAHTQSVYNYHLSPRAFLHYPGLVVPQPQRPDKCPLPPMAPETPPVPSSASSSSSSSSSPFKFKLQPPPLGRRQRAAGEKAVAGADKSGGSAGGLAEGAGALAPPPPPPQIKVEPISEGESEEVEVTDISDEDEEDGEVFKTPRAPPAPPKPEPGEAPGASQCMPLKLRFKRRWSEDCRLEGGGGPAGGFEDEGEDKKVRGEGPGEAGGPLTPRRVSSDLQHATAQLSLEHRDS
Summary of the method: as §1

[6] = target: T5, ETV7 (Homo sapiens, UniProt Q9Y603 1-341)
T5 sequence: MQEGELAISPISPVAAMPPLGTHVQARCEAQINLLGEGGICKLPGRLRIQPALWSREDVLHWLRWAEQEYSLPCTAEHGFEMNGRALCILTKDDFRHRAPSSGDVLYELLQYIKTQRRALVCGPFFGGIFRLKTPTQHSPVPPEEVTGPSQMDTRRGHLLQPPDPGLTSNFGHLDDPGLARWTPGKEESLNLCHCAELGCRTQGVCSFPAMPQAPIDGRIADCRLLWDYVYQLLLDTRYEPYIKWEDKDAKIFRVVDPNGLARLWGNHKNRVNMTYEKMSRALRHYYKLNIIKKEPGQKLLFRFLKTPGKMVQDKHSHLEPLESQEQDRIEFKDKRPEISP
Summary of the method: as §1

[7] = target: T6, ETV3 (Homo sapiens, UniProt P41162-2 1-143)
T6 sequence: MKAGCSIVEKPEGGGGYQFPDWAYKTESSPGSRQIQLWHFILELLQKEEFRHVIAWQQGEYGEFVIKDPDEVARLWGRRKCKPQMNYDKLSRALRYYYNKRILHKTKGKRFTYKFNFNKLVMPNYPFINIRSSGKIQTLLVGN
Summary of the method: as §1

[8] = target: ETV6 (Homo sapiens, UniProt P41212 1-452)
Chain of ETV6 (P41212 whole entry): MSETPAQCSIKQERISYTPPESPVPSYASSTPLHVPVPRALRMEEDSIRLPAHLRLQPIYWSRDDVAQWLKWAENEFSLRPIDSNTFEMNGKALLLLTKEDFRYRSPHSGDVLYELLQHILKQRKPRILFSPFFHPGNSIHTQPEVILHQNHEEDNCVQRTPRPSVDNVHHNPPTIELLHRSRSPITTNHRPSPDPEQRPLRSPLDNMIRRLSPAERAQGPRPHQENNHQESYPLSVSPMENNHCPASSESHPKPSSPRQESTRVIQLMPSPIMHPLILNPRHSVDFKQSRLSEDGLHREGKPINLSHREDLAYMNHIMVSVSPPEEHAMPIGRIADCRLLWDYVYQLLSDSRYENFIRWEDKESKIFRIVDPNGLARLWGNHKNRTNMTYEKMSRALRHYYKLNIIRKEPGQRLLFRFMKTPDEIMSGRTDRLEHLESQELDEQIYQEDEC
Summary of the method: as §1

[9] = target: ELF1 (Homo sapiens, UniProt P32519 1-619)
Chain of ELF1 (P32519 whole entry): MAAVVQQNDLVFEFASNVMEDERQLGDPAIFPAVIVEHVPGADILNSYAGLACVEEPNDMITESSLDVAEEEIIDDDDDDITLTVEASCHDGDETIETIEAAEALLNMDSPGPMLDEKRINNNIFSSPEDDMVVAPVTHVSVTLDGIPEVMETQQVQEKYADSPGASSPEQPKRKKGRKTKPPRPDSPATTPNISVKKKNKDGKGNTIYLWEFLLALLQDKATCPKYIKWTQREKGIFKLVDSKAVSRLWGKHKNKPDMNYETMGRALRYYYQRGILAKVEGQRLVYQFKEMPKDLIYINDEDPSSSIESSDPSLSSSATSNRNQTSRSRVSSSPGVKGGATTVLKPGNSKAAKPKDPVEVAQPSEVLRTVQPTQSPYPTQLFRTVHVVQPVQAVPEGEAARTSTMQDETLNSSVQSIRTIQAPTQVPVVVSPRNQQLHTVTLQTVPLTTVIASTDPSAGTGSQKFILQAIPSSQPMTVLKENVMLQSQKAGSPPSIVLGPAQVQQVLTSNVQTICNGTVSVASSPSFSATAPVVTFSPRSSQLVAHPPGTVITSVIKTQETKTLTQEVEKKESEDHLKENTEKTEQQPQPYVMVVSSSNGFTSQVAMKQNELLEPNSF
Summary of the method: as §1

[10] = target: SPIB (Homo sapiens, UniProt Q01892 1-262)
Chain of SPIB (Q01892 whole entry): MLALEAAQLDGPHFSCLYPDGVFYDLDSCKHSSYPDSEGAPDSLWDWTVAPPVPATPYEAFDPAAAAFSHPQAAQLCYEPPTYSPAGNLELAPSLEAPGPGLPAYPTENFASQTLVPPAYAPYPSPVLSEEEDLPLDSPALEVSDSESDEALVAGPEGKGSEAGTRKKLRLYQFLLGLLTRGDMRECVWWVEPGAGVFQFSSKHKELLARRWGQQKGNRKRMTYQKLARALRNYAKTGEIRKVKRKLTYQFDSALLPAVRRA
Summary of the method: as §1

[11] = target: T7, ETV2 (Homo sapiens, UniProt O00321 1-342)
T7 sequence: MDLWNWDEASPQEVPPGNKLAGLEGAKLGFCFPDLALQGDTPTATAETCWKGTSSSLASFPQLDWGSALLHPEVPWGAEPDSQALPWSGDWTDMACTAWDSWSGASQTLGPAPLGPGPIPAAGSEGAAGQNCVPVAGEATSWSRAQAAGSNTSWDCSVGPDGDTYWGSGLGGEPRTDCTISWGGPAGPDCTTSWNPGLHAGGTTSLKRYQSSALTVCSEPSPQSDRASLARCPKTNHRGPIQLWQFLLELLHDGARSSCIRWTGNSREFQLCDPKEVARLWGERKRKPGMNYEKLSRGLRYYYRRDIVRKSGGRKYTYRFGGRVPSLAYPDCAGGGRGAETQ
Summary of the method: as §1

[12] = target: T8, ELF3 (Homo sapiens, UniProt P78545 1-371)
T8 sequence: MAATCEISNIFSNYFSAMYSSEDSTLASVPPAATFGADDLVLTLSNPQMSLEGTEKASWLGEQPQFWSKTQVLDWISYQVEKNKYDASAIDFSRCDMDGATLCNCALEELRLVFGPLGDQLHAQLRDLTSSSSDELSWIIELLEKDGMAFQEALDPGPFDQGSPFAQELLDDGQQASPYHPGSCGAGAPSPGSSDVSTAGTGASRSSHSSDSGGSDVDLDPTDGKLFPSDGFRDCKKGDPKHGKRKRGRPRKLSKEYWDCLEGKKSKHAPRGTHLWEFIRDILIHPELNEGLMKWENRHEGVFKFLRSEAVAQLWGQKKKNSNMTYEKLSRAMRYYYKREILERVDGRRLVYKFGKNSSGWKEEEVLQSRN
Summary of the method: as §1

[13] = target: ETV1 (Homo sapiens, UniProt P50549 1-477)
Chain of ETV1 (P50549 whole entry): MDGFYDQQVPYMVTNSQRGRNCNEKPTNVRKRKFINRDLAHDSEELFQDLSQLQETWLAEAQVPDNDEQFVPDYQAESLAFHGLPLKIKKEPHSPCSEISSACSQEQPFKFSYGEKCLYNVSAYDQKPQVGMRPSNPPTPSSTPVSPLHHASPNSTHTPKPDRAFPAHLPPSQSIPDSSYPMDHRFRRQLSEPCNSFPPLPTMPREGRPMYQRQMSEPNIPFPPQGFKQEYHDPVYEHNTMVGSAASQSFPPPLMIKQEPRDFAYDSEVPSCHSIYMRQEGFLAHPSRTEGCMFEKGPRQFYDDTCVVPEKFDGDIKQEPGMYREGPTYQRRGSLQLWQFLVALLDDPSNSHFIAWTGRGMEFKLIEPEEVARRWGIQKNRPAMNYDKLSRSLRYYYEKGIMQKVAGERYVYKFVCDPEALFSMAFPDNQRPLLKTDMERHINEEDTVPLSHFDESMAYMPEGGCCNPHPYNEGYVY
Summary of the method: as §1

[14] = target: T9, ETV3L (Homo sapiens, UniProt Q6ZN32 1-361)
T9 sequence: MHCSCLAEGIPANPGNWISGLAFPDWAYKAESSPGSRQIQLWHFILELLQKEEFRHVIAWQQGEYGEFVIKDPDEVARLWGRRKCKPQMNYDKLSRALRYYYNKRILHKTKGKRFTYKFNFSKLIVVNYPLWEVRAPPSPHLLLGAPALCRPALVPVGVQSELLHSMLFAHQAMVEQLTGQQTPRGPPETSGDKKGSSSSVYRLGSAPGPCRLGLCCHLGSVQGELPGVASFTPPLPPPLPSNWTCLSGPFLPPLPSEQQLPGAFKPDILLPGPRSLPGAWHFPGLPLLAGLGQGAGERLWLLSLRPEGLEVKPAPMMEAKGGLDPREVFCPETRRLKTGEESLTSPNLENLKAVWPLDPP
Summary of the method: as §1

Row | Sequence | binding signal [1] | binding signal [2] | binding signal [3] | binding signal [4] | binding signal [5] | binding signal [6] | binding signal [7] | binding signal [8] | binding signal [9] | binding signal [10] | binding signal [11] | binding signal [12] | binding signal [13] | binding signal [14]
1 | CCACAG | 1.01 fold enrichment (6-mer frequency, TF over GST control) | 1.03 fold enrichment (6-mer frequency, TF over GST control) | 1.04 fold enrichment (6-mer frequency, TF over GST control) |  |  |  |  |  |  |  |  |  |  | 
2 | ACCGTT | 1.03 fold enrichment (6-mer frequency, TF over GST control) | 1 fold enrichment (6-mer frequency, TF over GST control) |  | 1.02 fold enrichment (6-mer frequency, TF over GST control) | 1.05 fold enrichment (6-mer frequency, TF over GST control) | 1.08 fold enrichment (6-mer frequency, TF over GST control) | 1.01 fold enrichment (6-mer frequency, TF over GST control) | 1 fold enrichment (6-mer frequency, TF over GST control) |  |  |  |  |  | 
3 | CGTACG | 1 fold enrichment (6-mer frequency, TF over GST control) | 1.07 fold enrichment (6-mer frequency, TF over GST control) |  | 1.03 fold enrichment (6-mer frequency, TF over GST control) | 1.04 fold enrichment (6-mer frequency, TF over GST control) | 1.06 fold enrichment (6-mer frequency, TF over GST control) |  | 1.06 fold enrichment (6-mer frequency, TF over GST control) | 1.07 fold enrichment (6-mer frequency, TF over GST control) | 1.01 fold enrichment (6-mer frequency, TF over GST control) | 1.19 fold enrichment (6-mer frequency, TF over GST control) | 1.01 fold enrichment (6-mer frequency, TF over GST control) | 1.1 fold enrichment (6-mer frequency, TF over GST control) | 1.08 fold enrichment (6-mer frequency, TF over GST control)
